We go through 24 sequences from article PMC10726135, “HNF4α isoforms regulate the circadian balance between carbohydrate and lipid metabolism in the liver”.

Whole data set: some 18,000 sequences, median “log2 normalized intensity” near 0.36, cut for the highest 2% near 7.3. The full list was thinned out, with the highest values kept by preference.

This test addresses T1, HNF4alpha8 (COS-7 nuclear extract) (Homo sapiens, UniProt P41235-5 1-452).
T1 sequence: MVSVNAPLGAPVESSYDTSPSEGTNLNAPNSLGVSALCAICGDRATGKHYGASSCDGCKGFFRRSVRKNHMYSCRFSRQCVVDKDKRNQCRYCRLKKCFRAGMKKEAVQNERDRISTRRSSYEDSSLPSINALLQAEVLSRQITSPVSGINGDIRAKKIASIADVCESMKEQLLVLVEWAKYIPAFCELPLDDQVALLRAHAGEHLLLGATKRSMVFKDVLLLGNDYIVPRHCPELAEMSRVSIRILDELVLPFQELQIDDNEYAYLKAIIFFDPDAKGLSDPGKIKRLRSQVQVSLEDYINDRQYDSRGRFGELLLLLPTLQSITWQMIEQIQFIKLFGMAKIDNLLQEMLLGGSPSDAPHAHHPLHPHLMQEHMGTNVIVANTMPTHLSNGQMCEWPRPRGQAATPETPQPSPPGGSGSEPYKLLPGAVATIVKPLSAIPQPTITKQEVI
Put plainly: protein-binding microarray; COS-7 nuclear extract on double-stranded Agilent 4x180k PBM; binding buffer, salt, pH and temperature not given in the material; high values mean tight binding. As to conditions: chain copies: 2; label: 3' end of strand 1 on the slide; dsDNA, one strand shown. A digest of the protocol: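 A human HNF4α isoform was expressed in COS-7 cells by transient CaPO4 transfection, and nuclear extracts were prepared. These were applied to a custom Agilent SurePrint G3 4x180k array carrying ~44,000 test sequences in quadruplicate as double-stranded ~60-nt oligonucleotides, and an Agilent G2565CA scanner imaged bound HNF4α at 2-µm resolution. The background-corrected, normalized gProcessedSignal from Agilent software was used as the binding signal.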
In the case of “TGGACTTTGGAATTAAGGAGATTTGGCTTTGCCTAGGGAGATTAGAGTATCGGTCGA”, the binding signal is 5.99 log2 normalized intensity.

For “CCTGACCCCCAGTGGAATGTGCCCTTTGACGCCTAGGGAGATTAGAGTATCGGTCGA”, the binding signal amounted to 5.75 log2 normalized intensity.

For the sequence “AGAATGGAGAAAACAACATTCCTTGTGTTTGCCTAGGGAGATTAGAGTATCGGTCGA”, the binding signal is 0.48 log2 normalized intensity.

In the case of “ACAGCACTTAGGGTTCAAAGGTTGTTGAGCGCCTAGGGAGATTAGAGTATCGGTCGA”, the binding signal was determined as 6.67 log2 normalized intensity.

Take “AGTATTACCATGTCCTGTGATTAAGGTCAAGCCTAGGGAGATTAGAGTATCGGTCGA”: the binding signal came out at 2.96 log2 normalized intensity.

Consider “ATGTGGTCAAAACTTTGTTTGAGTTCCAAAGCCTAGGGAGATTAGAGTATCGGTCGA”, for which the binding signal came to 1.01 log2 normalized intensity.

“CTTTAGGACTTTGAACCTTGGGTCTGTAATGCCTAGGGAGATTAGAGTATCGGTCGA”: the binding signal is 6.82 log2 normalized intensity.

With “AGTCTGGAGGGGTGCGAAGGTCGAGGCCAGGCCTAGGGAGATTAGAGTATCGGTCGA”, the binding signal amounted to 3.39 log2 normalized intensity.

With “AAAGCCTAGGCTCCAGGGCACTGCCCTTTGGCCTAGGGAGATTAGAGTATCGGTCGA”, the binding signal is 3.51 log2 normalized intensity.

On to “TTCTGGTCAAAGGTCAATGAAGCTCTTGCTGCCTAGGGAGATTAGAGTATCGGTCGA”, for which the binding signal is 6.15 log2 normalized intensity.

With “ATCTTTGACCTGGAGCATGACCCTTTGCAGGCCTAGGGAGATTAGAGTATCGGTCGA”, the binding signal is 3.64 log2 normalized intensity.

For the sequence “GCATGGAATGACTTTGGGGAAATGACCTTTGCCTAGGGAGATTAGAGTATCGGTCGA”, the binding signal was 7.96 log2 normalized intensity.

As for “TTAATACTTTGGAACTCAGTTAATGTACAGGCCTAGGGAGATTAGAGTATCGGTCGA”, the binding signal was 1.59 log2 normalized intensity.

“CATGCTCTTGGAATGTTGAACCTTTCTTTGGCCTAGGGAGATTAGAGTATCGGTCGA”: the binding signal amounted to 3.19 log2 normalized intensity.

With “AGCATGTTTGGTGACCCGTGACCCTCAGGAGCCTAGGGAGATTAGAGTATCGGTCGA”, the binding signal stood at 3.82 log2 normalized intensity.

As to “CTGGGATGAGATACCCATTCACATGACCTTGCCTAGGGAGATTAGAGTATCGGTCGA”, the binding signal was found to be 3.92 log2 normalized intensity.

“TTGAGCTGGATGACCTTTGTCCTGGCACAAGCCTAGGGAGATTAGAGTATCGGTCGA”: the binding signal amounted to 8 log2 normalized intensity.

For “TACATTGGACAACTGTACTTTGGACTGGGGGCCTAGGGAGATTAGAGTATCGGTCGA”, the binding signal is 6.69 log2 normalized intensity.

On to “TGACCTTTGTCCTGGCACAACTGGATGGTGGCCTAGGGAGATTAGAGTATCGGTCGA”, for which the binding signal stood at 5.2 log2 normalized intensity.

Regarding “AGGCTGGGGCCCCATCGACCTTTGCTCCCGGCCTAGGGAGATTAGAGTATCGGTCGA”, the binding signal stood at 10.5 log2 normalized intensity.

Regarding “GTGGCTACCTGTGCAGATATTTAACCTTTGGCCTAGGGAGATTAGAGTATCGGTCGA”, the binding signal stood at 4.61 log2 normalized intensity.

Regarding “GGGTCCTGGCAGCACCTGAAGAATTTGGACGCCTAGGGAGATTAGAGTATCGGTCGA”, the binding signal stood at 1.76 log2 normalized intensity.

Turning to “TTCCTGAAGATCGCAGACTTTGGACTCTGCGCCTAGGGAGATTAGAGTATCGGTCGA”, the binding signal worked out at 8.57 log2 normalized intensity.

For “TTACTGGACTTGATCCATTCTACCCCTGTGGCCTAGGGAGATTAGAGTATCGGTCGA”, the binding signal is 2.82 log2 normalized intensity.
